This passage reports outcome results from PubChem BioAssay (EPA / NIEHS).

Assay [1] deals with Peroxisome proliferator-activated receptor gamma (Homo sapiens) (UniProt P37231). In words: OT_PPARg_PPARgSRC1_0480: Odyssey Thera (OT) 8-hour Protein-Complementation Assay for Peroxisome Proliferator-activated Receptor Gamma / SRC-1 Co-activator (AID 2283387).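 Also: nuclear to cytoplasmic split Venus YFP fluorescence ratio reporting PPARg SRC-1 interaction.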 The essentials: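 Read-out: 488 nm N/C fluorescence ratio from complemented Venus YFP fragments, ≥350 cells per image, gain-of-signal fitted against DMSO baseline. Fusions of PPARg/SRC-1 with IFP1/IFP2 expressed transiently in HEK293T; compounds applied 8 h.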

For assay [2] the target is unchanged. In words: OT_PPARg_PPARgSRC1_1440: Odyssey Thera (OT) 24-hour Protein-Complementation Assay for Peroxisome Proliferator-activated Receptor Gamma/ SRC-1 Co-activator (AID 2283388).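 Also: nuclear to cytoplasmic ratio of reconstituted Venus YFP fluorescence in fixed imaged cells.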 In a few lines: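 Cells carrying the PPARg/SRC-1 fragment-complementation reporter receive compound for 24 hours, are fixed and counterstained with Draq5, then imaged. Increased nuclear relative to cytoplasmic YFP fluorescence above DMSO baseline indicates binding activity.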

Records with an inconclusive call do not appear. The source made the active and inactive calls. The calls were made as follows: active = hit-call score of the fitted dose curve at least 0.9, where 1 is the maximum; inconclusive = response in the unintended direction; inactive = score below 0.9.

Peroxisome proliferator-activated receptor gamma (Homo sapiens), sequence (P37231 whole entry, looked up, the tested form may be a part): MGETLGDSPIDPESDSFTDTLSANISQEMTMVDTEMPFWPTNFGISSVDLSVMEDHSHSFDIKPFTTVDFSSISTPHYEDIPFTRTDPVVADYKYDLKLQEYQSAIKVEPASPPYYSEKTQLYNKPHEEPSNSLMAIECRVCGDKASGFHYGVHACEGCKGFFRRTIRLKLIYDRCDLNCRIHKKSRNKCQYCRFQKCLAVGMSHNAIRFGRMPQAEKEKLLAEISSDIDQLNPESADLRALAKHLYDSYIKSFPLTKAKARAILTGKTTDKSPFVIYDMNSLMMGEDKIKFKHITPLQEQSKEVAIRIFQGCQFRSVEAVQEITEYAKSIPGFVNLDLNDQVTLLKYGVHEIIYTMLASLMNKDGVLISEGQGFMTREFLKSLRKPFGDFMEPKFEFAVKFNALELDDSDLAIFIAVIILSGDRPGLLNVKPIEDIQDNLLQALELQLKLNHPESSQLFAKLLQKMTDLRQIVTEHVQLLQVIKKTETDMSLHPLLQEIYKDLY

Consider `OC[C@H]1O[C@@H](O[C@H]2[C@H](O)[C@@H](O)[C@H](O)O[C@@H]2CO)[C@H](O)[C@@H](O)[C@H]1O`, for which the result in assay [1] and in assay [2] was inactive.
Turning to `COC(=O)c1ccc(C(=O)OC)cc1`, the outcome in assay [1] and in assay [2] was inactive.
Take `C1CCCNCC1`: the call in assay [1] and in assay [2] was inactive.
For `CC(C)N(c1ccccc1)C(C)C`, the call in assay [1] and in assay [2] was inactive.
As to `COc1ccccc1O`, the call in assay [1] and in assay [2] was inactive.
As for `Cc1cccc(C)c1`, the result in assay [1] and in assay [2] was inactive.
Consider `CCCCCCCCCO`, for which the compound was classed as inactive in assay [1] and in assay [2].
In the case of `CC(O)CNCC(C)O` (stereo not given), the compound was called inactive in assay [1] and in assay [2].
Consider `CCCCCC1CCC(=O)O1` (stereo not given), for which the call in assay [1] and in assay [2] was inactive.
Regarding `CCCCCCCCOC(C)=O`, the compound was classed as inactive in assay [1] and in assay [2].
Regarding `C=CC(C)CCCC(C)(C)O` (stereo not given), the compound was called inactive in assay [1] and in assay [2].
Take `CN(C)C(=O)Nc1ccccc1`: the compound was classed as inactive in assay [1] and in assay [2].
Consider `CCCO`, for which the compound was classed as inactive in assay [1] and in assay [2].
As to `O=C(O)CS`, the compound was classed as inactive in assay [1] and in assay [2].
For the compound `C=CCCCCCCCCC(=O)OCC`, the compound was classed as inactive in assay [1] and in assay [2].
Consider `CC12CCC(C1)C(C)(C)C2O` (stereo not given), for which the compound was classed as inactive in assay [1] and in assay [2].
For the compound `CCCCOCCOCCOCCO`, the result in assay [1] and in assay [2] was inactive.
Consider `CCCC1CCC(=O)CC1`, for which the outcome in assay [1] and in assay [2] was inactive.
Regarding `NC(N)=S`, the result in assay [1] and in assay [2] was inactive.
Regarding `CCCCCCCCCCCCOCCOS(=O)(=O)O`, the compound was called inactive in assay [1] and in assay [2].
